The target of test [1] is Fibroblast growth factor receptor 4 (Homo sapiens) (UniProt P22455). Particulars: at 1 µM.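 Note: reported figure is the averaged percent inhibition of FGFR4, from the GSK PKIS kinase screening panel.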
Test [2] has as its target Tyrosine-protein kinase Fgr (Homo sapiens) (UniProt P09769). Particulars: at 0.1 µM.
Test [3] shares this target. Particulars: at 1 µM.
Test [4] addresses Vascular endothelial growth factor receptor 1 (Homo sapiens) (UniProt P17948). The conditions noted are these: at 0.1 µM.
Test [5] shares this target. The conditions noted are these: at 1 µM.
The target of test [6] is Receptor-type tyrosine-protein kinase FLT3 (Homo sapiens) (UniProt P36888). Particulars: at 0.1 µM.
Test [7] shares this target. Particulars: at 1 µM.
The subject of test [8] is T1, Receptor-type tyrosine-protein kinase FLT3 (Homo sapiens), P36888 [D835Y].
T1 sequence (whole entry): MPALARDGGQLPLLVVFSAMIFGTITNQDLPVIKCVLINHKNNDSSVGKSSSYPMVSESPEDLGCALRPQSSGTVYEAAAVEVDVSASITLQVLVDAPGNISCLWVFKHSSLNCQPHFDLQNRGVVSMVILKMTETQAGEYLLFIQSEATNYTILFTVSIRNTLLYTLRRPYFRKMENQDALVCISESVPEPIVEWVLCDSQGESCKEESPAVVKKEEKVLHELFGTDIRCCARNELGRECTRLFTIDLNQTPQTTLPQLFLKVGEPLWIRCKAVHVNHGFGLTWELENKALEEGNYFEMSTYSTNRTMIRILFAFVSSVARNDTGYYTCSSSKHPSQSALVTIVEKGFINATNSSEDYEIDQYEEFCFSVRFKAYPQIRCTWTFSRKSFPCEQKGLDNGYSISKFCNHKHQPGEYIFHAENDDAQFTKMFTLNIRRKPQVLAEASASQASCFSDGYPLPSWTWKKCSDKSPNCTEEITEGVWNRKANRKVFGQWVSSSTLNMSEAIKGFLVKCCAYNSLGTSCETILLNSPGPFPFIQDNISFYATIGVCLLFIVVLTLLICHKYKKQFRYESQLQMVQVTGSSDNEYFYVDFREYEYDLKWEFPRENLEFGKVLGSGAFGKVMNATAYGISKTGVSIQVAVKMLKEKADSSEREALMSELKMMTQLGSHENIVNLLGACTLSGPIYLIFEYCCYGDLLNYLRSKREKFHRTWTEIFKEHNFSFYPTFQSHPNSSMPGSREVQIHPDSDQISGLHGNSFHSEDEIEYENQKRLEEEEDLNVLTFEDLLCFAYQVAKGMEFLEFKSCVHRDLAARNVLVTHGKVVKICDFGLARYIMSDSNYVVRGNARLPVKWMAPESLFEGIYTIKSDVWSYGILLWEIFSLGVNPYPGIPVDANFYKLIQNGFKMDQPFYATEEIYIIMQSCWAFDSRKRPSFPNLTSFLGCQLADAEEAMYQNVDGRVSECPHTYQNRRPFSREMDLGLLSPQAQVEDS
Particulars: at 0.1 µM.

The target in test [9] is Non-receptor tyrosine-protein kinase TYK2 (Homo sapiens) (UniProt P29597). The conditions noted are these: at 1 µM.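 Note: values are mean percent inhibition of TYK2 kinase.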
The target in test [10] is T2, Tyrosine-protein kinase receptor TYRO3 (Homo sapiens) (UniProt Q06418).
T2 sequence (whole entry): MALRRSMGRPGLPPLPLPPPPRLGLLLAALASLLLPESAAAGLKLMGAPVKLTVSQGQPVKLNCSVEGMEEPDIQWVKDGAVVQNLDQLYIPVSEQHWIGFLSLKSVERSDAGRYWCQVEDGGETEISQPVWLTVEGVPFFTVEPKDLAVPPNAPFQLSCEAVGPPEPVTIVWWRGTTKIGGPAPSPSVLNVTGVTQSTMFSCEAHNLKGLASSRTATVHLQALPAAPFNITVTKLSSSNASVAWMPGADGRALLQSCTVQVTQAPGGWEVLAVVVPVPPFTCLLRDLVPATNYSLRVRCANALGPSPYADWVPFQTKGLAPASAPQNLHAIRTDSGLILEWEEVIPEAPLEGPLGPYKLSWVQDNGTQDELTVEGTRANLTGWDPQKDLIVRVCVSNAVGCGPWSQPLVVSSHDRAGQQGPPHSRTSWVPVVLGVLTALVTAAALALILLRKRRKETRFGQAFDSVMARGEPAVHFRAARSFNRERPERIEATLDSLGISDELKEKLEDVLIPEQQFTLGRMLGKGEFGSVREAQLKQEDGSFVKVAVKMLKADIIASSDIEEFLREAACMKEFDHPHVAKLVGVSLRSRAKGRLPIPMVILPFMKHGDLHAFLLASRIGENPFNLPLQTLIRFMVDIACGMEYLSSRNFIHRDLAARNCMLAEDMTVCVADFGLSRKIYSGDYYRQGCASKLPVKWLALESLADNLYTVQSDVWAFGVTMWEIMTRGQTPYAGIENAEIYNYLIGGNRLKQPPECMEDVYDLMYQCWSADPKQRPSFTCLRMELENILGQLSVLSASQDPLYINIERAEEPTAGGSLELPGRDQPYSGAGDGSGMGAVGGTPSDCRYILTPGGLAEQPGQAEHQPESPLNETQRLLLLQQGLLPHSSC
The conditions noted are these: at 0.1 µM.

Test [11] concerns the target T2, Tyrosine-protein kinase receptor TYRO3 (Homo sapiens). Particulars: at 1 µM.
The target of test [12] is Tyrosine-protein kinase Yes (Homo sapiens) (UniProt P07947). Particulars: at 0.1 µM.
Test [13] has the same target. Particulars: at 1 µM.
The target in test [14] is T3, Tyrosine-protein kinase ZAP-70 (Homo sapiens) (UniProt P43403).
T3 sequence (whole entry): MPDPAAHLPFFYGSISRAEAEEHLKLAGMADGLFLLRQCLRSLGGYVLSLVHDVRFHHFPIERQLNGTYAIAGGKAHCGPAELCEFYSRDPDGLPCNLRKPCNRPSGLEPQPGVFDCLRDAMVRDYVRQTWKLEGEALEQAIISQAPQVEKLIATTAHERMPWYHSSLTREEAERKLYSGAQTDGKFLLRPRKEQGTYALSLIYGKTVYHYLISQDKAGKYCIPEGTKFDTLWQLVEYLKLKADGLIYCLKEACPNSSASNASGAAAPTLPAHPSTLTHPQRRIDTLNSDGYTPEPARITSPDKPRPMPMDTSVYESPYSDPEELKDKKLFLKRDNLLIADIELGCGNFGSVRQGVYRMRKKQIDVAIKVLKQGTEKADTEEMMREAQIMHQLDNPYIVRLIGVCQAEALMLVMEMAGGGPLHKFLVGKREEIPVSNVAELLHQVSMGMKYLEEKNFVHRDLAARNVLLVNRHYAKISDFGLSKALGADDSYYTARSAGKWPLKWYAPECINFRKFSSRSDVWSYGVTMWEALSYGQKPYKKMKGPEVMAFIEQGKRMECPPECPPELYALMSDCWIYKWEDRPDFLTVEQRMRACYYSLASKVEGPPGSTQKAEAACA
Particulars: at 0.1 µM.

For test [15], the target named is T3, Tyrosine-protein kinase ZAP-70 (Homo sapiens). The conditions noted are these: at 1 µM.
Test [16] concerns the target Serine/threonine-protein kinase B-raf (Homo sapiens) (UniProt P15056). The conditions noted are these: at 0.1 µM.
For test [17] the target is unchanged. The conditions noted are these: at 1 µM.
Test [18] has as its system Serine/threonine-protein kinase B-raf (Homo sapiens), P15056 [V600E]. Particulars: at 0.1 µM.
Test [19] shares this test system. The conditions noted are these: at 1 µM.
For test [20], the target named is RAF proto-oncogene serine/threonine-protein kinase (Homo sapiens) (UniProt P04049). The conditions noted are these: at 0.1 µM.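 Note: values are mean CRAF kinase inhibition from profiling of the GSK Published Kinase Inhibitor Set.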
RAF proto-oncogene serine/threonine-protein kinase (Homo sapiens), sequence (P04049 whole entry): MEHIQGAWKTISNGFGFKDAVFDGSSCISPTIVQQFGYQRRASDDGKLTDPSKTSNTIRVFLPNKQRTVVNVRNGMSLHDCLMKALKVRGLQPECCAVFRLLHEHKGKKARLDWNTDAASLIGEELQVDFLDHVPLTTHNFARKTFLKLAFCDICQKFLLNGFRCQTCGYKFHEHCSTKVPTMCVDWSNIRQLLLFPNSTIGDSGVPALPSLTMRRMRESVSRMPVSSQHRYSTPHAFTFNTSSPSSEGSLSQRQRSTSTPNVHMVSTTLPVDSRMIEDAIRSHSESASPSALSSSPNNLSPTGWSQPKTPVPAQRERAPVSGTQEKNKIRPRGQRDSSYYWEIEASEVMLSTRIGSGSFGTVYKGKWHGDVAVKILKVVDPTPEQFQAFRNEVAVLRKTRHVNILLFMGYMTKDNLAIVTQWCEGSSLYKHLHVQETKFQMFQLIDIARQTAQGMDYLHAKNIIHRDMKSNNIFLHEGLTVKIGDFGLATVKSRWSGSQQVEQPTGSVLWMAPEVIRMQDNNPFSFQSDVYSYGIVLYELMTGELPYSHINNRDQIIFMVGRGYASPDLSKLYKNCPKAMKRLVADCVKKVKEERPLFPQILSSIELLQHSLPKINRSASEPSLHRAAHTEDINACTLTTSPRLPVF

Serine/threonine-protein kinase B-raf (Homo sapiens), sequence (P15056 whole entry): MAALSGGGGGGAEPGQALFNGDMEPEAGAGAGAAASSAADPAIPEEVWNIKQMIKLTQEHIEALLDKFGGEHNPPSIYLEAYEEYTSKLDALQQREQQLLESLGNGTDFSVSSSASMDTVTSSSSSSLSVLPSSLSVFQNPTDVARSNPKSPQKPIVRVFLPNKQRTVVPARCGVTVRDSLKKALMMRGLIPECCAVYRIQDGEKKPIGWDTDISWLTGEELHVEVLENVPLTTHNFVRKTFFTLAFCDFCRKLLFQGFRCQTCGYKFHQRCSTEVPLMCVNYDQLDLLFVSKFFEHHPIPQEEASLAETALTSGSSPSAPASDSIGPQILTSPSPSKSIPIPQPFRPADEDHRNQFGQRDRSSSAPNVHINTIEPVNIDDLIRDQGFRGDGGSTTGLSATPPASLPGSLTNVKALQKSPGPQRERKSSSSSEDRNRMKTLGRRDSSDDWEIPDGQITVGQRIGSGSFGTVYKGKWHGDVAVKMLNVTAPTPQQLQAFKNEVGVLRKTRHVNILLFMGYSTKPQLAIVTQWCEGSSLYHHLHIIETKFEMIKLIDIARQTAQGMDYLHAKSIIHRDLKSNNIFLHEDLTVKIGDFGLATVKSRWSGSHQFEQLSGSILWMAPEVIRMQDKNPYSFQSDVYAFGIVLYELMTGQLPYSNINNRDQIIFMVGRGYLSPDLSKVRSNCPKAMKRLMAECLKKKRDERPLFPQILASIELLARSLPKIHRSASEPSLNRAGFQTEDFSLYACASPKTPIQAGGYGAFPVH
Tyrosine-protein kinase Yes (Homo sapiens), sequence (P07947 2-543 limits assumed): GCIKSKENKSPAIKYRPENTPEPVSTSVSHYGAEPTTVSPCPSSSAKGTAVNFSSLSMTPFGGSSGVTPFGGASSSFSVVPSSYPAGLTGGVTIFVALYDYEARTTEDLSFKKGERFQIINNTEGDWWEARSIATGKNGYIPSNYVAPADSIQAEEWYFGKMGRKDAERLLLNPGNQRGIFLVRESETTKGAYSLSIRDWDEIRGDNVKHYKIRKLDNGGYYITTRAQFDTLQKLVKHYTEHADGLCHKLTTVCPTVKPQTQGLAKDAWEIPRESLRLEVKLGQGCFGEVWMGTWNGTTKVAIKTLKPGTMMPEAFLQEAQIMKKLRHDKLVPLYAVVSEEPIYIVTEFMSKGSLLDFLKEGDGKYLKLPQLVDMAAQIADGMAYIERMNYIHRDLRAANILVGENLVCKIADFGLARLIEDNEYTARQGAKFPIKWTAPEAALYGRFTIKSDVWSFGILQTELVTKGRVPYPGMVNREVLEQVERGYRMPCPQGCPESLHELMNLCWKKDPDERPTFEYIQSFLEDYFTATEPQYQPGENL
Non-receptor tyrosine-protein kinase TYK2 (Homo sapiens), sequence (P29597 whole entry): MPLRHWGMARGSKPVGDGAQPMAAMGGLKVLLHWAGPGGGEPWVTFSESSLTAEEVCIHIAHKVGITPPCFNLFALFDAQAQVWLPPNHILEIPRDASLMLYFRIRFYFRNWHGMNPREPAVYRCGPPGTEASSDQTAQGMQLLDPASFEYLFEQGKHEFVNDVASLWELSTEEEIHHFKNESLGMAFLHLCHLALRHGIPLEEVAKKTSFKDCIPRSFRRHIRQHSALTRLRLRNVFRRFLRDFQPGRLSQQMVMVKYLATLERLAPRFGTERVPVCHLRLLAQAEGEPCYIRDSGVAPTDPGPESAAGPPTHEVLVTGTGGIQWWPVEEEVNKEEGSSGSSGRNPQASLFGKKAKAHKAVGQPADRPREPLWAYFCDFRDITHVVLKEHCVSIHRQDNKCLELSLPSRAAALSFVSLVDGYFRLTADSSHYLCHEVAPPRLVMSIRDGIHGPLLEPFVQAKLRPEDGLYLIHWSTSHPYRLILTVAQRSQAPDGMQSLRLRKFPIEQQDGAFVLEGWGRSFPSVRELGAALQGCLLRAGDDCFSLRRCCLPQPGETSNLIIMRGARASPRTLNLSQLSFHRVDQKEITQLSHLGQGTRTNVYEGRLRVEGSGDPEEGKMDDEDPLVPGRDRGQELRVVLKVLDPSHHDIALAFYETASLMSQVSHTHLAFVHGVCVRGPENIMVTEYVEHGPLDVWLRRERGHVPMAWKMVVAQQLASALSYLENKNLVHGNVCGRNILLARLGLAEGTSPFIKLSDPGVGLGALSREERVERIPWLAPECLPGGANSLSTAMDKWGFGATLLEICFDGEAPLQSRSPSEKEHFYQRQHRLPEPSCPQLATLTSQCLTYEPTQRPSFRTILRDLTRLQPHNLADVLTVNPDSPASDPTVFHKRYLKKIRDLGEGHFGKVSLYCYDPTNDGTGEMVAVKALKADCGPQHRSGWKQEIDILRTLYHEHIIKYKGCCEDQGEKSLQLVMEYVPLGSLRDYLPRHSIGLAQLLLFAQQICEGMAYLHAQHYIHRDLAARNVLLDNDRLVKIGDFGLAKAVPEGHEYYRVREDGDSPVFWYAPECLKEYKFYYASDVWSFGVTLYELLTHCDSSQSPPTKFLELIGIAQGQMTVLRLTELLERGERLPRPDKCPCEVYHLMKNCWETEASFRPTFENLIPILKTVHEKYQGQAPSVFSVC
Fibroblast growth factor receptor 4 (Homo sapiens), sequence (P22455 22-802 limits assumed): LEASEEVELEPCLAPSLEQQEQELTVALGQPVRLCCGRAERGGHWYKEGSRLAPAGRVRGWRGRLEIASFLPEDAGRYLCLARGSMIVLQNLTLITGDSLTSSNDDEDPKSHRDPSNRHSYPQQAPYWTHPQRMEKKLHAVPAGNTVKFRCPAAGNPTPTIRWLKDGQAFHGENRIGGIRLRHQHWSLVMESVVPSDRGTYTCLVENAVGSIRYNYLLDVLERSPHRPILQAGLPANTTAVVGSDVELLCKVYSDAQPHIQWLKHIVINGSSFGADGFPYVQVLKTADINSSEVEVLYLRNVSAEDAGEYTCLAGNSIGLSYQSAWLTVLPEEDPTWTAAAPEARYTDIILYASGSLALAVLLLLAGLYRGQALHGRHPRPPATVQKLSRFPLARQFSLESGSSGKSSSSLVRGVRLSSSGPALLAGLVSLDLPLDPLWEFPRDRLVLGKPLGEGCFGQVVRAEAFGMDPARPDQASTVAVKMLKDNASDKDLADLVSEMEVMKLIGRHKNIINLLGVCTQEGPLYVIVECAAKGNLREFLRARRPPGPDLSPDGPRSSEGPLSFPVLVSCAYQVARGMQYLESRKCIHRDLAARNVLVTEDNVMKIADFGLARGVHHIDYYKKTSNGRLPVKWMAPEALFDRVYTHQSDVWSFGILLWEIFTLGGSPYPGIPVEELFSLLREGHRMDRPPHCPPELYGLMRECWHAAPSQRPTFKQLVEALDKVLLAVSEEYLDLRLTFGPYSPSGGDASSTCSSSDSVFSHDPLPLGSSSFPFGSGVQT
Serine/threonine-protein kinase B-raf (Homo sapiens), P15056 [V600E], sequence (P15056 whole entry V600E): as the sequence (P15056 whole entry) above, with V600E counted along it
Tyrosine-protein kinase Fgr (Homo sapiens), sequence (P09769 2-529 limits assumed): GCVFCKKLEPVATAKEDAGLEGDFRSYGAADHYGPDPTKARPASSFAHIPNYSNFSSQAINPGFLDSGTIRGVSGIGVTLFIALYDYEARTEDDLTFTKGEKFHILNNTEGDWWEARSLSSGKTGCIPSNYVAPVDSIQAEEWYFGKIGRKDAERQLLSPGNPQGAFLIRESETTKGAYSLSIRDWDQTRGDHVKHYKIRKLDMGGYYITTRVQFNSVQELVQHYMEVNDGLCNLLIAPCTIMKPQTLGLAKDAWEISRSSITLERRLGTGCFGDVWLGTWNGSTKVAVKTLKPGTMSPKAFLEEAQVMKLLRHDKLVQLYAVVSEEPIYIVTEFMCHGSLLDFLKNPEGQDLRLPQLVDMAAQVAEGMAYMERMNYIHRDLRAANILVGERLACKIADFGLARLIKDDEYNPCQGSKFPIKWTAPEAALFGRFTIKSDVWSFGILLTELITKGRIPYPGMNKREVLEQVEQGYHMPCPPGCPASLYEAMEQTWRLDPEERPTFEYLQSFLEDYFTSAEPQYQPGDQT

For the compound `NC(=O)Cc1ccccc1Oc1nccc(-c2c(-c3ccc(F)cc3)ncn2C2CCNCC2)n1`, the inhibition in test [1] is 0.51%; in test [2], 0.84%; in test [3], 2.97%; in [4], 0.07%; in test [5], 0.23%; in [6], -1.59%. Further, the inhibition is 1.61% in test [7]; -3.58% in test [8]; -2.45% in test [9]; 0.04% in test [10]; -0.3% in test [11]; 1.2% in test [12]. For the same compound, the inhibition was 2.44% in test [13]; 2.88% in test [14]; -4.81% in test [15]; 3.8% in test [16]; 6.06% in test [17]; 3.3% in test [18]. Besides, the inhibition in test [19] was 4.77%; in test [20], -0.15%.

In the case of `NS(=O)(=O)c1ccc(N/N=C2\C(=O)Nc3ccc(-c4cnco4)cc32)cc1`, the inhibition in [1] is -2.44%; in [2], 3.25%; in test [3] it was 12.9%; in [4], -0.89%; in test [5] it was 7.48%; in test [6] it was 5.93%. Further, the inhibition in [7] was found to be 38.3%; in test [8] it was 22.6%; in test [9], 9.13%; in test [10], 2.48%; in test [11] it was 12.4%; in [12], 2.12%. In addition, the inhibition in test [13] is 12.1%; in test [15] it was 2.47%; in [16] it was 3.07%; in test [17], 5.71%; in test [18], 1.57%; in test [19], 4.4%. Further, the inhibition in test [20] is 0.67%.

In the case of `COc1cccc(/C=N/Nc2ncnc3c2cnn3-c2cccc(OC)c2)c1`, the inhibition amounted to 0.32% in test [1]; 1.37% in test [2]; 8.08% in [3]; 3.79% in test [4]; 0.71% in [5]; 0.18% in test [6]. For the same compound, the inhibition in test [7] is 4.83%; in test [8] it was -0.05%; in test [9], -1.11%; in [10] it was 3.49%; in test [11] it was 4.49%; in test [12], 2.39%. Also, the inhibition is 8.43% in test [13]; 1.23% in test [14]; 2.81% in [15]; 4.82% in test [16]; 6.54% in test [17]; 4.25% in test [18]. Besides, the results for the inhibition in test [19] and in [20] were 4.68% and 1.07%, respectively.

Consider `NC(=O)c1ccc(Oc2nccc(-c3c(-c4ccc(F)cc4)ncn3C3CCNCC3)n2)cc1`, for which the inhibition is 3.45% in test [1]; 1.87% in [2]; 3.62% in test [3]; 0.89% in test [4]; -0.43% in test [5]; 2.76% in test [6]. For the same compound, the inhibition was 4.78% in test [7]; 0.27% in test [8]; -4.56% in test [9]; 2.41% in test [10]; 4.62% in test [11]; 4.3% in test [12]. Further, the inhibition in test [13] turned out to be 4.13%; in test [14], 2.59%; in [15], 4.42%; in [16], 7.51%; in test [17] it was 10.8%; in [18] it was 4.69%. The inhibition in test [19] is 5.64%; in [20] it was 3.18%.

On to `c1ccc(-c2n[nH]cc2-c2ccnc(-c3ccc(OCCN4CCOCC4)cc3)c2)nc1`, for which the inhibition in test [1] is 4.93%; in [2], 4.14%; in test [3] it was 6.86%; in [4], 3.88%; in test [5] it was 15.6%; in test [6] it was -2.01%. Further, the inhibition is 1.37% in test [7]; -0.15% in test [8]; 1.87% in test [9]; -0.18% in test [10]; -0.82% in [11]; -1.99% in test [12]. Further, the inhibition in test [13] was 2.34%; in [14] it was 5%; in test [15], 0.13%; in [16], -2.91%; in [17] it was -2.83%; in [18], -4.04%. Also, the inhibition in test [19] is -1.12%; in test [20], -0.28%.

Regarding `Cc1ccc(C(=O)NC(C)C)cc1-c1ccc(C(=O)NCC2CC2)cc1`, the inhibition in test [1] is 0.47%; in test [2], -1.7%; in test [3], -1.1%; in [4], 0.43%; in [5], -1.81%; in test [6], -4.25%. The inhibition in test [7] is -1.66%; in test [8] it was -1.15%; in test [9], 2.94%; in [10] it was -2.22%; in test [11], -0.5%; in test [12] it was -0.21%. The inhibition was -0.56% in test [13]; -5.65% in test [14]; -1.41% in test [15]; -3.13% in [16]; -5.03% in test [17]; -4.24% in [18]. Also, the inhibition is -2.75% in [19] and -1.46% in [20].

Regarding `C[C@@H](Oc1cc(-n2cnc3ccc(OCC4CCN(C)CC4)cc32)sc1C(N)=O)c1ccccc1Cl`, the inhibition in [1] is 4.52%; in test [2] it was 2.78%; in test [3], 13.7%; in test [4] it was 1.38%; in test [5], -0.37%; in [6], 6.77%. The inhibition was 16.1% in [7]; -8.99% in [8]; -4.49% in test [9]; 2.99% in test [10]; 6.74% in test [11]; 2.66% in [12]. The inhibition in test [13] turned out to be 15.5%; in test [14] it was 4.61%; in test [15], 6.88%; in test [16], 8.65%; in [17] it was 10.6%; in test [18] it was 6.37%. The inhibition in test [19] is 5.47%; in test [20] it was 3.88%.

As a reminder, the inhibition is the relative decrease from the control value, in per cent.

Values taken from ChEMBL document CHEMBL1961873, “Compounds: GSK PKIS; Assays: Nanosyn kinase panel” (2012).
